From PubChem BioAssay AID602410 (Johns Hopkins Ion Channel Center, 2012)
Screen size: about 340,000 compounds; about 2,800 (0.82%) were called active. The sample holds actives, similar compounds and a random draw of the others, so the mix is not that of the screen.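 How the source made its calls: active means B-score under library mean minus 4 SD, starting fluorescence ratio at most library mean plus 5 SD; inactive means the rest.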

target: Potassium channel subfamily K member 3 (Homo sapiens) (UniProt O14649); assay: blockers of TASK1 two-pore potassium channel – CHO cells, FluxOR thallium flux, B-score, primary screen (AID 602410); details: CHO-KCNK3 thallium flux, FluxOR fluorescence, at 10 µM; stronger effect = lower value;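 on B-score: more negative B-score means stronger inhibition of thallium flux through KCNK3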
Sequence (O14649 whole entry, looked up): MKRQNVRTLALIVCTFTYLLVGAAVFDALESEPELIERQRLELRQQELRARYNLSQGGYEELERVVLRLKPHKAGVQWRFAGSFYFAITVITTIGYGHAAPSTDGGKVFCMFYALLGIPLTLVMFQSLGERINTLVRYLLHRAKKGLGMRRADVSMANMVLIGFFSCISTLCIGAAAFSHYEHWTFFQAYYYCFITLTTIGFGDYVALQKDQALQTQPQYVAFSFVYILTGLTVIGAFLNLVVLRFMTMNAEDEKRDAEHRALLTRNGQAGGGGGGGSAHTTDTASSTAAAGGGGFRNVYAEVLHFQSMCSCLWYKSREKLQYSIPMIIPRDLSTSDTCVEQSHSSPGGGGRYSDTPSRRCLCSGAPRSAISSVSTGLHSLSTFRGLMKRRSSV

Compound | B-score
CCN1CCN(Cc2cc(OC)c3c(c2)OCO3)CC1 | inactive
CNCC(O)c1cc(F)c(OCc2ccccc2)c(OCc2ccccc2)c1F (stereo not given) | inactive
COc1ccc(C(=O)C2CCCN(Cc3ccc(C)s3)C2)cc1OC (stereo not given) | inactive
CC(C)c1c(CN(C)C(C)Cc2ccccc2)n(C)n(-c2ccccc2)c1=O (stereo not given) | inactive
CCOC(=O)C1SC2(C(F)(F)C(F)F)CC1(O)c1c(c(OC)c3occc3c1OC)O2 (stereo not given) | -10.9 (active)
Oc1cc2c(cc1CN1CCN(c3ccccc3)CC1)OCO2 | inactive
COc1ccccc1C1=NCc2nnc(CSC)n2-c2ccc(Cl)cc21 | -9.71 (active)
COc1ccc(Br)cc1CNCCc1cccc(Cl)c1 | inactive
CCCCCCN=C(CC)c1c(O)n(CCCC)c(=O)[nH]c1=O | -9.07 (active)
CCC(=NCCCO)c1c(O)n(-c2ccc(OC)cc2)c(=O)[nH]c1=O | inactive
CCOC(=O)C(O)(c1ccc(N=Cc2ccccc2O)c(C)c1)C(F)(F)F (stereo not given) | inactive
CCCCn1c(O)c(C(CC)=NCc2ccco2)c(=O)[nH]c1=O | inactive
Cc1cc(C(=O)OCC(=O)Nc2c(F)cccc2F)c(C)n1C1CC1 | inactive
CCCCC(=O)N/N=C/c1c(O)n(CC)c(=S)n(CC)c1=O | inactive
CC12CN3CC(C)(CN(C1)C3c1cccs1)C2 (stereo not given) | inactive
